Assay results reported in PubChem BioAssay (NCI).
“And” between values parts separate entries of the source, which are not always exact repeats. Identical values can stand only once. Compounds without any hit were thinned out: in the full panel of roughly 83,000, 20% have a hit.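 Each cell line was grown in a 96-well plate and treated with one concentration of compound for 48 hours. Values below 10 were considered active.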 A number with no mark means an inactive call. The source made the active and inactive calls.

What follows are compounds tested on MDA-MB-468 breast (assay: NCI-60 one-dose screen, 48 h (100 = growth as untreated, 0 = no growth, -100 = all killed)). Details: 10 µM unless noted.

| SMILES | growth |
| --- | --- |
| CC(=O)c1c(Nc2ccc(F)c(F)c2F)[nH]c2c(F)cc(F)cc2c1=O | -21.9% (active) |
| CCOC(=O)c1ccc(N2NC(=O)/C(=C/c3ccc([N+](=O)[O-])o3)C2=O)cc1 | 106% |
| O=C1NC(=O)c2cc([N+](=O)[O-])ccc21 | 96.1% |
| Nc1cc2c(cc1Cl)C(=O)c1ccccc1C2=O | 70.2% |
| NC(=Nc1ccc(N)cc1)C(N)=Nc1ccc(N)cc1 | 94.3% |
| Cc1cc2c(-c3nc4ccccn4c3N)c(O)c(O)cc2c(O)c1-c1c(C)cc2c(-c3nc4ccccn4c3N)c(O)c(O)cc2c1O | -2.1% (active) |
| COc1ccc(/C=C/C(=O)CCC(=O)O)cc1OC | 113% |
| O=C(O)c1cc2ccccc2s1 | 112% |
| CN1CCN(Cc2ccc(NC(=O)c3cncc(C#Cc4[nH]nc5ncncc45)c3)cc2C(F)(F)F)CC1 | 58% |
| OC1CCCN(Cc2ccccc2)C1 (centres undefined) | 103% |
| CCOC(=O)C(=O)CC(=O)c1ccccc1 | 96.9% |
| COc1ccc([C@@H]2[C@@H](O)C(=O)N2c2cc(OC)c(OC)c(OC)c2)cc1 | 2.98% (active) |
| COc1ccc(-c2nn3c(-c4ccccc4F)nnc3s2)cc1 | 6.82% (active) |
| CCCn1cc(/C=N\N=C2\C(=O)Nc3ccc(C)cc32)c2ccccc21 | 25.2% |
| COc1ccc2c(ccc[n+]2C)c1 | 81.5% |
| O=C(O)c1ccc2c3c(ncnc13)-c1ccccc1C2=O | 95.7% |
| COc1ccc(/C=N\NC(=O)CN2CCN(c3cc4c(cc3F)c(=O)c(C(=O)N/N=C/c3ccc(OC)c(OC)c3)cn4C3CC3)CC2)cc1OC | -27.6% (active) |
| O=C(NCCCCCCCNC(=O)OCc1ccc2c(Cl)cc(Cl)c(O)c2n1)OCc1ccc2c(Cl)cc(Cl)c(O)c2n1 | -57.3% (active) |
| Nc1ccccc1-c1ccc(-c2ccc(Cl)cc2)c2c1[nH]c1ccccc12 | 91.5% |
| Cc1cccc(N2C(=O)/C(=C/C(Cl)=C/c3ccc([N+](=O)[O-])cc3)SC2=S)c1C | 11.6% |

| SMILES | growth |
| --- | --- |
| CN(C)c1nc(-c2ccco2)n2nc(-c3ccco3)cc2n1 | -22.1% (active) |
| CCc1ccc(C(=O)/C=C/C23c4ccccc4C(c4ccccc42)C2C(=O)NC(=O)C23)cc1 (centres undefined) | -15.9% (active) |
| CCCC(C)c1ccc(OCCCCCCN2CCNCC2)cc1 (centres undefined) | -58.5% (active) |
| O=C(NNc1ccccc1)c1ccccc1 | 87.1% and 103% |
| Cc1ccc(-c2cc(-c3cccc4ccccc34)n3c(n2)nc2ccccc23)cc1 | 70.4% |
| COc1ccc(/C=N/NC(=O)Cn2c(-c3ccc(S(C)(=O)=O)cc3)nc3cc(Cl)ccc32)cc1 | -18.5% (active) |
| COC(=O)/C=C1\S/C(=N\NC(=O)c2cc3ccc2/C=C\c2ccc(cc2)/C=C\3)N(c2ccccc2)C1=O | -0.388% (active) |
| COc1cccc(C(Cc2ccccc2)Nc2ccccc2)c1OC (centres undefined) | 111% |
| NCCCNc1nc2ccccc2c2c(=O)c3cc(F)cc(F)c3sc12 | 70.3% |
| C=CCn1c(SCC(=O)Nc2cccc(C(=O)/C=C/c3ccc(OC)c(OC)c3)c2)nc2ccccc2c1=O | 80.9% |
| COc1cc(CC(=O)c2ccc(O)c(OC)c2)ccc1O | 101% |
| O=C1OCc2cccc3cccc1c23 | 104% |
| COc1ccc(Cn2cc3c(c2-c2cc(OC)c(OC)c(OC)c2)CCc2c(CN4CCOCC4)noc2-3)cc1 | 45.5% |
| COc1ccc(-c2nc(-c3ccccc3)c(-c3ccccc3)[nH]2)cc1OC1CCCC1 | 40.4% |
| CCCCC(O)(c1ccc(Cl)cc1)C(CN1CCOCC1)c1ccc(Cl)cc1 (centres undefined) | 24.7% |
| C/C(=C(\c1ccc(OCCN2CCOCC2)cc1)c1ccc(OC(=O)C2CCCCC2)cc1)c1ccc(Cl)cc1 | 79.2% |
| COc1ccc2c(c1)c(=O)oc1c(C)c(OCC(C)=O)ccc12 | 88.5% |
| O=C(CCC(=O)N(CCO)CCO)N(CCO)CCO | 110% |
| Nc1ccc(C(=O)Nc2cccc(C(=O)Nc3ccc4c(O)c(N=Nc5ccc(N=Nc6ccc(S(=O)(=O)O)cc6)cc5)c(S(=O)(=O)O)cc4c3)c2)cc1 | 100% |
